# Tested on: RIVA
# Assay: growth inhibition by drug plus 177Lu-lilotomab satetraxetan (1 - RLU/untreated control) (fraction); higher = stronger inhibition
# Details: 177Lu-lilotomab satetraxetan 0.5 ug/ml
# Description: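 RIVA (RI-1) ABC-DLBCL cells were pretreated or not for 18 h with 0.5 ug/ml 177Lu-lilotomab satetraxetan (600 MBq/mg), washed and seeded (3000 cells/well) on 384-well plates pre-printed with the Selleck Cambridge Cancer Compound library. Viability was read by RealTime-Glo luminescence on days 3-6 after seeding. Effect = 1 - RLU/mean RLU of the 48 untreated no-drug control wells per plate; Bliss score = (M-E)/(1-Fa).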
SMILES,"growth inhibition by drug plus 177Lu-lilotomab satetraxetan (10 nM, time (day): 3)","growth inhibition by drug plus 177Lu-lilotomab satetraxetan (10 nM, time (day): 4)","growth inhibition by drug plus 177Lu-lilotomab satetraxetan (10 nM, time (day): 5)","growth inhibition by drug plus 177Lu-lilotomab satetraxetan (10 nM, time (day): 6)","growth inhibition by drug plus 177Lu-lilotomab satetraxetan (100 nM, time (day): 3)","growth inhibition by drug plus 177Lu-lilotomab satetraxetan (100 nM, time (day): 4)","growth inhibition by drug plus 177Lu-lilotomab satetraxetan (100 nM, time (day): 5)","growth inhibition by drug plus 177Lu-lilotomab satetraxetan (100 nM, time (day): 6)"
O=C(Nc1ccc(OC(F)(F)F)cc1)c1sccc1NCc1ccnc2ccccc12,0.534,0.568,0.593,0.603,0.0922,0.306,0.33,0.355
Oc1nc(-c2ccc(C(F)(F)F)cc2)nc2c1CSCC2,0.347,0.483,0.51,0.519,0.424,0.518,0.521,0.496
CN(NC(=O)CC(=O)NN(C)C(=S)c1ccccc1)C(=S)c1ccccc1 [Elesclomol],0.972,0.968,0.972,0.974,0.987,0.988,0.987,0.988
CS(=O)(=O)CCNCc1ccc(-c2ccc3ncnc(Nc4ccc(OCc5cccc(F)c5)c(Cl)c4)c3c2)o1 [Lapatinib Ditosylate (Tykerb)],0.649,0.657,0.672,0.674,0.379,0.475,0.487,0.486
COc1cc(Nc2ncc(F)c(Nc3ccc4c(n3)N(COP(=O)(O)O)C(=O)C(C)(C)O4)n2)cc(OC)c1OC,0.382,0.517,0.542,0.553,0.413,0.448,0.452,0.437

# — the supplement of paper PMC6897291
